# Values joined by “and” are separate entries in the source; they are usually repeats but may differ in a detail not shown here. Equal values may be shown once. About 2,000 (36%) of roughly 5,500 compounds were called active. Roughly 18% stayed inconclusive and do not appear here. This is one part of the list. A number with no mark means an inactive call. No stated cut-off is given here; in the data, active means normalized growth mostly below about 0.91 (no sharp cut-off); inconclusive means no clear call, values can overlap the other calls; inactive means mostly above about 0.92.
# Assay: chemical genetic growth profiling, strain panel (AID 1159580);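 further: tested at 20 µM; growth read once vehicle control cultures reached saturation at 30 °C; 1 = growth at the plate median or of vehicle wells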
# Details: S. cerevisiae deletion strains, growth OD
structure (smiles),measurement,setting,value
C[C@H]1COc2c(N3CCN(C)CC3)c(F)cc3c(=O)c(C(=O)O)cn1c23,normalized growth,"locus YAL013W, strain DEP1, stronger effect = lower value",1
same,normalized growth,"locus YAL021C, strain ccr4, stronger effect = lower value",1.02
same,normalized growth,"locus YAL026C, strain drs2, stronger effect = lower value",1.03
same,normalized growth,"locus YAL030W, strain snc1, stronger effect = lower value",1.02
same,normalized growth,"locus YBR009C, strain hhf1, stronger effect = lower value",1.01
same,normalized growth,"locus YBR021W, strain FUR4, stronger effect = lower value",0.995
same,normalized growth,"locus YBR023C, strain chs3, stronger effect = lower value",1.02
same,normalized growth,"locus YBR171W, strain sec66, stronger effect = lower value",1.04
same,normalized growth,"locus YBR229C, strain ROT2, stronger effect = lower value",1
same,normalized growth,"locus YBR231C, strain swc5, stronger effect = lower value",1.02
same,normalized growth,"locus YBR279W, strain paf1, stronger effect = lower value",1.02
same,normalized growth,"locus YCL011C, strain gbp2, stronger effect = lower value",0.259 (active)
same,normalized growth,"locus YCL016C, strain dcc1, stronger effect = lower value",1.02
same,normalized growth,"locus YCL029C, strain bik1, stronger effect = lower value",1.02
same,normalized growth,"locus YCL061C, strain MRC1, stronger effect = lower value",1.04
same,normalized growth,"locus YCL069W, strain vba3, stronger effect = lower value",1.02
same,normalized growth,"locus YCR088W, strain abp1, stronger effect = lower value",1.02
same,normalized growth,"locus YDL005C, strain med2, stronger effect = lower value",1.04
same,normalized growth,"locus YDL035C, strain GPR1, stronger effect = lower value",1.02
same,normalized growth,"locus YDL040C, strain nat1, stronger effect = lower value",1.02
same,normalized growth,"locus YDL074C, strain BRE1, stronger effect = lower value",1.01
same,normalized growth,"locus YDL101C, strain DUN1, stronger effect = lower value",0.999
same,normalized growth,"locus YDL134C, strain PPH21, stronger effect = lower value",1.01
same,normalized growth,"locus YDL185W, strain tfp1, stronger effect = lower value",1.02
same,normalized growth,"locus YDL192W, strain arf1, stronger effect = lower value",1.02
same,normalized growth,"locus YDR001C, strain nth1, stronger effect = lower value",1.02
same,normalized growth,"locus YDR069C, strain doa4, stronger effect = lower value",1.04
same,normalized growth,"locus YDR101C, strain arx1, stronger effect = lower value",1.01
same,normalized growth,"locus YDR137W, strain rgp1, stronger effect = lower value",0.989
same,normalized growth,"locus YDR150W, strain NUM1, stronger effect = lower value",0.999
same,normalized growth,"locus YDR159W, strain sac3, stronger effect = lower value",1.03
same,normalized growth,"locus YDR162C, strain NBP2, stronger effect = lower value",0.989
same,normalized growth,"locus YDR195W, strain ref2",0.993
same,normalized growth,"locus YDR297W, strain sur2, stronger effect = lower value",1.02
same,normalized growth,"locus YDR318W, strain mcm21, stronger effect = lower value",1.02
same,normalized growth,"locus YDR334W, strain swr1, stronger effect = lower value",1.01
same,normalized growth,"locus YDR335W, strain msn5, stronger effect = lower value",1.02
same,normalized growth,"locus YDR388W, stronger effect = lower value",1.01
same,normalized growth,"locus YDR392W, strain spt3, stronger effect = lower value",1.04
same,normalized growth,"locus YDR502C, strain sam2, stronger effect = lower value",1.01
same,normalized growth,"locus YEL003W, strain gim4, stronger effect = lower value",1.01
same,normalized growth,"locus YEL037C, strain rad23, stronger effect = lower value",1.03
same,normalized growth,"locus YEL061C, strain CIN8 (second series), stronger effect = lower value",1.04
same,normalized growth,"locus YEL061C, strain CIN8, stronger effect = lower value",0.993
same,normalized growth,"locus YER015W, strain faa2, stronger effect = lower value",1.01
same,normalized growth,"locus YER016W, strain bim1, stronger effect = lower value",1.02
same,normalized growth,"locus YER110C, stronger effect = lower value",1.02
same,normalized growth,"locus YER111C, strain swi4, stronger effect = lower value",1.03
same,normalized growth,"locus YER155C, strain BEM2 (second series), stronger effect = lower value",1.03
same,normalized growth,"locus YER155C, strain BEM2, stronger effect = lower value",1.01
same,normalized growth,"locus YER167W, strain BCK2, stronger effect = lower value",1
same,normalized growth,"locus YFR010W, strain ubp6, stronger effect = lower value",1.03
same,normalized growth,"locus YGL078C, strain dbp3, stronger effect = lower value",1.02
same,normalized growth,"locus YGL086W, strain mad1, stronger effect = lower value",1.01
same,normalized growth,"locus YGL167C, strain pmr1, stronger effect = lower value",1.03
same,normalized growth,"locus YGL173C, strain kem1, stronger effect = lower value",1.01
same,normalized growth,"locus YGL227W, strain vid30, stronger effect = lower value",1.02
same,normalized growth,"locus YGL240W, strain doc1, stronger effect = lower value",1.02
same,normalized growth,"locus YGL248W, strain PDE1, stronger effect = lower value",1
same,normalized growth,"locus YGL253W, strain hxk2, stronger effect = lower value",1.01
same,normalized growth,"locus YGR078C, strain PAC10, stronger effect = lower value",0.998
same,normalized growth,"locus YGR135W, strain pre9, stronger effect = lower value",1.01
same,normalized growth,"locus YGR229C, strain SMI1, stronger effect = lower value",0.989
same,normalized growth,"locus YGR252W, strain gcn5, stronger effect = lower value",0.996
same,normalized growth,"locus YHR013C, strain ard1, stronger effect = lower value",1.02
same,normalized growth,"locus YHR027C, strain rpn1, stronger effect = lower value",1.01
same,normalized growth,"locus YHR030C, strain SLT2, stronger effect = lower value",1.01 and 0.977
same,normalized growth,"locus YHR079C, strain IRE1 (second series), stronger effect = lower value",1.01
same,normalized growth,"locus YHR079C, strain IRE1, stronger effect = lower value",0.991
same,normalized growth,"locus YHR094C, strain hxt1, stronger effect = lower value",1.01
same,normalized growth,"locus YHR129C, strain ARP1, stronger effect = lower value",1.01
same,normalized growth,"locus YHR142W, strain chs7, stronger effect = lower value",1.02
same,normalized growth,"locus YHR200W, strain rpn10, stronger effect = lower value",1.02
same,normalized growth,"locus YIL066C, strain RNR3, stronger effect = lower value",1
same,normalized growth,"locus YIL073C, strain SPO22, stronger effect = lower value",1.05
same,normalized growth,"locus YIL125W, strain kgd1, stronger effect = lower value",1.01
same,normalized growth,"locus YIR030C, strain dcg1, stronger effect = lower value",1.03
same,normalized growth,"locus YJL092W, strain hpr5, stronger effect = lower value",1.03
same,normalized growth,"locus YJL095W, strain BCK1 (second series), stronger effect = lower value",1.02
same,normalized growth,"locus YJL095W, strain BCK1, stronger effect = lower value",1.02 and 0.996
same,normalized growth,"locus YJL115W, strain asf1, stronger effect = lower value",1.04
same,normalized growth,"locus YJL129C, strain trk1, stronger effect = lower value",1.04
same,normalized growth,"locus YJL134W, strain LCB3, stronger effect = lower value",1
same,normalized growth,"locus YJL154C, strain vps35, stronger effect = lower value",1.01
same,normalized growth,"locus YJL164C, strain tpk1, stronger effect = lower value",1.01
same,normalized growth,"locus YJL166W, strain qcr8, stronger effect = lower value",1.02
same,normalized growth,"locus YJL168C, strain set2, stronger effect = lower value",1.01
same,normalized growth,"locus YJL187C, strain SWE1 (second series), stronger effect = lower value",1.01
same,normalized growth,"locus YJL187C, strain SWE1, stronger effect = lower value",1.01
same,normalized growth,"locus YJR043C, strain POL32, stronger effect = lower value",0.998
same,normalized growth,"locus YJR066W, strain TOR1, stronger effect = lower value",0.944

# From PubChem BioAssay AID1159580 (chemical genetic matrix, 2015)
